# Reference: PubChem BioAssay
# Calls of active or inactive are those of the source. Unless noted, no stated cut-off is given here; in the data, active means inhibition above about 80%; inactive means the rest.
# Tests used:
# [1] = growth inhibition, single agent or in combination, cell-based, chromothripsis tumors, cisplatin or BGB combos (AID 1671449); conditions: LFS_MB_P medulloblastoma cells;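 further: cells exposed for 96 hours; 0% = vehicle DMSO and 100% = killing by high DMSO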
# [2] = growth inhibition, single agent and combos, cell-based, chromothripsis tumors, cisplatin or BGB combos (AID 1671450); conditions: HDN33 neuroblastoma cells, stronger effect = higher value;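 further: cells exposed to compound for four days; 0% = vehicle DMSO and 100% = cell killing by high DMSO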
# [3] = growth inhibition, single agents and combos, ICB984, cell-based, cisplatin or BGB combos, synergistic combos for chromothripsis tumors (AID 1671451; call rule not given here;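 further: cells exposed for 96 hours before readout; 0% = vehicle DMSO and 100% = killing by high DMSO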); conditions: ICB984 medulloblastoma cells, drug combinations, stronger effect = higher value
# [4] = growth inhibition, single agents and combos, LFS_MB_1R, cell-based, cisplatin or BGB combos, synergistic combos for chromothripsis tumors (AID 1671452); conditions: LFS_MB_1R medulloblastoma cells, stronger effect = higher value;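 further: cells exposed for 96 hours before readout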
# [5] = growth inhibition, single agents and combos, HTB85, cell-based, BGB or cisplatin IC20 combos, synergistic combos for chromothripsis tumors (AID 1671453); conditions: HTB85 osteosarcoma cells, drug combinations, stronger effect = higher value;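 further: cells exposed for 96 hours before readout; 0% = vehicle DMSO and 100% = high DMSO killing control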
# [6] = growth inhibition, single agents and combos, CRL2098, cell-based, BGB or cisplatin IC20 combos, synergistic combos for chromothripsis tumors (AID 1671454); conditions: CRL2098 osteosarcoma cells, drug combinations, stronger effect = higher value;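 further: cells exposed for 96 h before readout; 0% = vehicle DMSO and 100% = killing by high DMSO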
# [7] = growth inhibition, single agents and combos, HD-MB03, cell-based, BGB or cisplatin IC20 combos, synergistic combos for chromothripsis tumors (AID 1671455; in the data active means inhibition above about 83%;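 further: 0% = vehicle DMSO and 100% = high DMSO as cytotoxic control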); conditions: HD-MB03 medulloblastoma cells, stronger effect = higher value
# [8] = growth inhibition, single agents and combos, UWB1.289, cell-based, BGB or cisplatin combos, synergistic combos for chromothripsis tumors (AID 1671456); conditions: UWB1.289 ovarian carcinoma cells, stronger effect = higher value;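 further: cells exposed to compound for four days; 0% = vehicle DMSO and 100% = killing by high DMSO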
# [9] = growth inhibition, single agents and combos, LFS_MB_2R, cell-based, cisplatin combos, synergistic combos for chromothripsis tumors (AID 1671457); conditions: LFS_MB_2R medulloblastoma cells, stronger effect = higher value;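 further: cells exposed to compound for four days before readout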
# [10] = growth inhibition, MDA-MB-436, cell-based, BGB or cisplatin combos, synergistic combos for chromothripsis tumors (AID 1671458; call rule not given here;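 further: cells exposed for 96 hours; 0% = vehicle DMSO and 100% = killing by high DMSO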); conditions: MDA-MB-436 breast carcinoma growth inhibition, drug combinations, stronger effect = higher value
# [11] = UWB1.289_BRCA1 ovarian cancer growth, cell-based, BGB or cisplatin combinations (AID 1671459); conditions: UWB1.289 BRCA1 ovarian carcinoma, drug combinations, stronger effect = higher value
# [12] = drug combination toxicity in non-malignant astrocytes – cell-based, BGB or cisplatin IC20 combos, cytotoxicity control for chromothriptic childhood tumor combination screen (AID 1671460); conditions: Human astrocytes, viability inhibition, drug combinations, at 0.5 µM, stronger effect = higher value;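 further: cells exposed to compounds for 96 hours before viability readout; 0% = vehicle and 100% = killing control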
# [13] = BT084 cell growth, single and combined drugs, ICGC_MB145, cisplatin and BGB IC40 combos (AID 1671461); conditions: BT084 medulloblastoma cells, drug combinations, stronger effect = higher value;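 further: cells exposed to drugs for 96 hours; 0% = vehicle DMSO and 100% = high DMSO full killing control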
# [14] = RCMB18 cell growth, single agent and combined, cisplatin and BGB IC40 combos (AID 1671462); conditions: RCMB18 medulloblastoma cells, stronger effect = higher value;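 further: cells exposed to compound for four days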
# [15] = CRL1545 cell growth, single agent and combined, cisplatin and BGB IC20 combos (AID 1671464); conditions: CRL1545 osteosarcoma cells, stronger effect = higher value;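 further: cells exposed to compound for 96 hours before readout; 0% = vehicle DMSO and 100% = high DMSO killing control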
# [16] = galactose survival enhancers in mitochondrial complex I cybrids – cell-based, galactose medium, ATP luminescence, primary screen (AID 1645843;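 active means z-score of at least 1.8 in each of two replicates, scored against plate mean and spread of sample wells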;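 further: positive z means more ATP and so rescue of galactose-driven cybrid death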); conditions: complex I mutant cybrid cells, 72 h, stronger effect = higher value
# [17] = measured here: combination with BGB IC40, at 0.05 µM
# [18] = measured here: with BGB IC20 combination, at 0.5 µM
# [19] = measured here: with cisplatin IC20 combination, at 0.5 µM
# [20] = measured here: combination with cisplatin, at 0.5 µM
# [21] = measured here: combination with cisplatin, at 5 µM
compound,measurement,setting,value
O=C1N=c2ccccc2=C1c1c(O)[nH]c2ccccc12,inhibition,"[1]; at 0.5 µM, stronger effect = higher value",-10.5% (inactive)
same,inhibition,"[1]; measured here: combination with BGB IC20, at 0.005 µM",-1.18%
same,inhibition,"[1]; measured here: combination with BGB IC40, at 0.005 µM",-11.2%
same,inhibition,[1]; [17],-2.67%
same,inhibition,"[1]; measured here: combination with cisplatin, at 0.5 µM, stronger effect = higher value",-21%
same,inhibition,"[1]; measured here: combination with cisplatin, at 5 µM, stronger effect = higher value",114%
same,inhibition,"[2]; BGB combo, at 5 µM",61%
same,inhibition,[2]; at 0.5 µM,5.47% (inactive)
same,inhibition,"[2]; cisplatin combo, at 5 µM",51.4%
same,inhibition,[2]; [18],16.4%
same,inhibition,[2]; [19],-3.78%
same,inhibition,"[2]; single agent, at 5 µM",45.3%
same,inhibition,"[3]; BGB IC20 combo, at 0.005 µM",11.6%
same,inhibition,"[3]; BGB IC40 combo, at 0.005 µM",12.6%
same,inhibition,"[3]; BGB IC40 combo, at 0.05 µM",98.1%
same,inhibition,[3]; at 0.5 µM,-13.3% (inactive)
same,inhibition,"[3]; cisplatin combo, at 0.05 µM",98%
same,inhibition,"[3]; cisplatin combo, at 0.5 µM",-8.2%
same,inhibition,"[3]; cisplatin combo, at 5 µM",-23.1%
same,inhibition,"[3]; measured here: 5 uM single agent, at 5 µM",-12.3%
same,inhibition,[4]; at 0.5 µM,38.6% (inactive)
same,inhibition,[4]; [17],-8.14%
same,inhibition,[4]; [20],68.7%
same,inhibition,[4]; [21],104%
same,inhibition,[5]; at 0.5 µM,-27.2% (inactive)
same,inhibition,"[5]; measured here: with BGB IC20, at 0.5 µM",-36.8%
same,inhibition,"[5]; measured here: with BGB IC20, at 5 µM",49.4%
same,inhibition,"[5]; measured here: with cisplatin IC20, at 0.5 µM",-31.8%
same,inhibition,"[5]; measured here: with cisplatin IC20, at 5 µM",19.9%
same,inhibition,"[5]; single agent, at 5 µM",73.7%
same,inhibition,[6]; at 0.5 µM,-38.8% (inactive)
same,inhibition,"[6]; measured here: combination with BGB at IC20, at 0.5 µM",-85.6%
same,inhibition,"[6]; measured here: combination with cisplatin at IC20, at 0.5 µM",-13.6%
same,inhibition,[7]; at 0.5 µM,-7.99% (inactive)
same,inhibition,"[7]; measured here: combo with BGB at IC20, at 0.5 µM",-0.15%
same,inhibition,"[7]; measured here: combo with cisplatin at IC20, at 0.5 µM",-18.7%
same,inhibition,[8]; at 0.5 µM,-2.76% (inactive)
same,inhibition,"[8]; measured here: inhibition with BGB combination, at 0.05 µM",-4.21%
same,inhibition,"[8]; measured here: inhibition with cisplatin combination, at 0.05 µM",-14.6%
same,inhibition,[9]; at 0.5 µM,-4.68% (inactive)
same,inhibition,[9]; [20],-7.54%
same,inhibition,[9]; [21],96.6%
same,inhibition,[10]; at 0.5 µM,0.62% (inactive)
same,inhibition,"[10]; measured here: BGB combination, at 0.5 µM",-2.01%
same,inhibition,"[10]; measured here: BGB combination, at 5 µM",38.1%
same,inhibition,"[10]; measured here: cisplatin combination, at 0.5 µM",2.13%
same,inhibition,"[10]; measured here: cisplatin combination, at 5 µM",46%
same,inhibition,"[11]; BGB combination, concentration series, at 5 µM",47.2%
same,inhibition,[11]; at 0.5 µM,-5.34% (inactive)
same,inhibition,"[11]; cisplatin combination, concentration series, at 5 µM",63.2%
same,inhibition,[12],-0.99% (inactive)
same,inhibition,[12]; measured here: combo with BGB IC20,17.5%
same,inhibition,[12]; measured here: combo with cisplatin IC20,-29.2%
same,inhibition,[13]; at 0.5 µM,-8.62% (inactive)
same,inhibition,"[13]; cisplatin combination, at 0.5 µM",-4.64%
same,inhibition,"[13]; cisplatin combination, at 5 µM",99.5%
same,inhibition,"[13]; measured here: BGB IC40 combination 0.05 uM, at 0.05 µM",21.5%
same,inhibition,"[13]; single agent, at 5 µM",59.7%
same,inhibition,[14]; at 0.5 µM,50.6% (inactive)
same,inhibition,"[14]; cisplatin combo, at 5 µM",103%
same,inhibition,"[14]; measured here: BGB IC40 combination, at 0.05 µM",-10.1%
same,inhibition,[14]; [20],81.1%
same,inhibition,"[14]; single agent, at 5 µM",98.9%
same,inhibition,[15]; at 0.5 µM,7.46% (inactive)
same,inhibition,[15]; [18],-4.11%
same,inhibition,[15]; [19],11.3%
same,inhibition,"[15]; single agent, at 0.05 µM",-37%
same,inhibition,"[15]; single agent, at 5 µM",95.5%
CCn1nc(C(C)C)cc1C(=O)N1CCC(n2cc(CC(C)C)nn2)CC1,z-score,[16],-0.55 (inactive)
Cc1cc(CN2CCC(Cc3ccc(F)cc3)CC2)n(C)n1,z-score,[16],0.225 (inactive)
